# Assay results from ChEMBL document CHEMBL3988442, “University of Dundee, Small-Polar-MMV Screening Library” (2021).
# Target: AMP-activated protein kinase, AMPK (Homo sapiens) (UniProt P54646+O43741+P54619+Q9UGJ0+Q9Y478+Q13131+Q9UGI9)
# Experiment: AMP-dependent Kinase enzyme assay. An in vitro enzyme assay that detects ADP turnover that is directly proportional to AMPK activity. This uses naive AMPK that is activated during the assay with MK-8722
# Type: functional
# Parameters: scale not given: direction of the effect not stated beside the values
# Details: 30 µM
row,SMILES,Percent Effect
1,Cc1noc(C)c1CCCNC(=O)Nc1ccc2c(c1)COC2,16.7%
2,CC(=O)N1CCC(NC(=O)CN2CCCc3c(F)ccc(C)c32)CC1,3.84%
3,Cn1cnnc1C1CCCN(c2nc3ccccc3o2)C1 (stereo not given),-1.42%
4,Cc1nc(COc2ccc(S(=O)(=O)N(C)C)cc2)sc1C,5.76%
5,CN1CC2(CCCN(C(=O)Cc3cccc(O)c3)C2)OC1=O (stereo not given),8.24%
6,COC[C@]1(O)CCN(c2cc(OC)ncn2)CC1(C)C,20.7%
7,Cc1ccccc1Cc1nc(CSc2nnc(N)n2C)no1,2.88%
8,CC(C)C(CNC(=O)CCn1cncn1)N1CCc2ccccc2C1 (stereo not given),0.687%
9,Cc1cnn(C2CN(CCOc3ccccc3C#N)C2)c1,6.15%
10,CN(CCNC(=O)Nc1ccn(C)n1)Cc1ccc(F)cc1,3.18%
11,COc1cccc2c1OCC(Cc1cc(C(N)=O)ccn1)C2 (stereo not given),-13%
12,CN(Cc1nc(C2CC2)no1)C1CCS(=O)(=O)C1 (stereo not given),2.02%
13,Cn1cc(CN2CCC(c3ncc(Cl)cc3S(C)(=O)=O)CC2)cn1,9.1%
14,Cc1ccsc1C(CNC(=O)c1cc(=O)[nH]c(=O)[nH]1)N(C)C (stereo not given),3.78%
15,CC(O)c1cnn(-c2ccccc2)c1 (stereo not given),12.6%
16,O=C(CCNCc1cccc2c1OCCCO2)NC1CCCC1,-8.82%
17,CC1CCN(CCNC(=O)c2sccc2C2CC2)CC1,5.67%
18,Cc1nc(CN(C)Cc2csc(-c3cccs3)n2)co1,10.3%
19,COc1ccsc1C(=O)NC1CCN(c2ccc(C#N)cc2)CC1,13.5%
20,CCn1cnnc1CCNC(=O)c1ccc(F)c(Br)c1,-5.58%

row,SMILES,Percent Effect
1,O=C1OCCCN1Cc1nc(-c2ccc(N3CCCCC3)cc2)no1,-1.59%
2,CN(CCNC(=O)Nc1nccs1)Cc1ccc(F)cc1,-0.57%
3,CC(=O)N1CCC(C(=O)N2CCC2c2nc(-c3ccc(C)s3)no2)CC1 (stereo not given),7.15%
4,Cc1csc(N2CCC(CCN3CCCC3=O)CC2)n1,-12.1%
5,CC(C)c1ccc(CC(=O)N2CCCC3(CN(C)C(=O)O3)C2)cc1 (stereo not given),15%
6,O=C(NCc1cccnc1N1CCCCC1)c1ccc2cc[nH]c2c1,1.26%
7,COCCN1C[C@H]2CC[C@@H]1CN(C(=O)CCc1n[nH]c(C)c1C)C2,-0.161%
8,COC(=O)c1ccc(CCn2cnc(C#N)n2)cc1,-2.56%
9,CC(C)CC(=O)N1Cc2ccccc2CC1C(=O)Nc1nncs1 (stereo not given),-25.1%
10,Cc1[nH]ccc1C(=O)N1CCCC(c2ccc(C(=O)O)cc2)C1 (stereo not given),-0.307%
11,CC(C)(C)NC(=O)CN1CCNCC1,1.56%
12,Cc1cnn(CCCNC(=O)NCCS(=O)(=O)Nc2ccccc2)c1,13.3%
13,COc1ncc(CN2CCC3(CCNC(=O)CC3)CC2)cn1,-1.6%
14,Cc1c(F)cccc1S(=O)(=O)N(C)CC(C)O (stereo not given),1.59%
15,Cc1nc(O)cc(CN2C[C@H](NC(=O)C3CCCC3)[C@@H](C3CC3)C2)n1,-1.66%
16,CC(C)c1ccccc1OCCNC(=O)N1CCC(CC(N)=O)CC1,-3.47%
17,Cc1cc(C[S+]([O-])Cc2ccccc2F)on1 (stereo not given),6.4%
18,COCC1CCN(C(=O)c2cc(O)nc(CC(C)C)c2)CC1,-1.75%
19,C[C@H](N)C(=O)N1CCC(c2[nH]ncc2-c2ccccc2)CC1,-8.96%
20,CC1(C)CC1(C(=O)N1CC(c2cccnc2)C1)c1ccccc1F (stereo not given),-6.17%
